pPAFAH FP inh: pPAFAH enzyme inhibitors, primary screen, biochemical, fluorescence polarization, human | recombinant pPAFAH, FP-rhodamine probe fluorescence polarization | inhibition, % at 3.39 µM | AID 463082, 2010 | 1.5% of 330,000 active | Platelet-activating factor acetylhydrolase (Homo sapiens), Q13093;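 active = inhibition above the mean inhibition across the screen plus 3 SD, cut at about 25% in these data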;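 also: inhibitors block binding of the rhodamine activity-based probe so polarization drops; 0% = enzyme with DMSO and 100% = wells lacking pPAFAH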
M18AAP inhibitor: PfM18AAP inhibitors, malaria aminopeptidase, primary screen, biochemical, QFRET, recombinant enzyme. inhibition, % at 7.35 µM. H-Glu-NHMec fluorogenic cleavage. M18 aspartyl aminopeptidase (Plasmodium falciparum 3D7). 1.2% of 290,000 active;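 active = inhibition above the campaign mean inhibition over all tested compounds plus 3 SD, cut at about 28% in these data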;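 also: 0% = plate median of test compound wells and 100% = 2 mM ZnCl2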
PAFAH1B2 FP inh: PAFAH1B2 enzyme inhibitors, primary screen, biochemical, fluorescence polarization, human | Platelet-activating factor acetylhydrolase IB subunit alpha2 (Homo sapiens), P68402 | recombinant PAFAH1B2, FP-rhodamine activity probe | inhibition, % at 3.39 µM | 1.2% of 340,000 active | AID 492953, 2010;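 active = inhibition above the mean of all tested compounds plus 3 SD, cut at about 24% in these data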;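 also: 0% = enzyme with DMSO and 100% = wells lacking PAFAH1B2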
Target sequence (P68402 whole entry, looked up): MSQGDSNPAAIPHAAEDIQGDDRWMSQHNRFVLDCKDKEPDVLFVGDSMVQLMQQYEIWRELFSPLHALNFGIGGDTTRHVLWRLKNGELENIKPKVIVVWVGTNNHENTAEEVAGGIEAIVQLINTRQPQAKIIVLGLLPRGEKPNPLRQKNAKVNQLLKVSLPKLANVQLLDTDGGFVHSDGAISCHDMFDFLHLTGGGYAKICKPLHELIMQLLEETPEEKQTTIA
PAFAH1B3 FP inh: PAFAH1B3 enzyme inhibitors, primary screen, biochemical, fluorescence polarization, human. Platelet-activating factor acetylhydrolase IB subunit alpha1 (Homo sapiens), Q15102. recombinant PAFAH1B3, FP-rhodamine probe. inhibition, % at 3.39 µM. 0.28% of 340,000 active. AID 492972, 2010;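 active = inhibition above the screen-wide average of all tested compounds plus 3 SD, cut at about 25% in these data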;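 also: 0% = enzyme with DMSO only and 100% = wells lacking PAFAH1B3 protein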
Target sequence (Q15102 whole entry, looked up): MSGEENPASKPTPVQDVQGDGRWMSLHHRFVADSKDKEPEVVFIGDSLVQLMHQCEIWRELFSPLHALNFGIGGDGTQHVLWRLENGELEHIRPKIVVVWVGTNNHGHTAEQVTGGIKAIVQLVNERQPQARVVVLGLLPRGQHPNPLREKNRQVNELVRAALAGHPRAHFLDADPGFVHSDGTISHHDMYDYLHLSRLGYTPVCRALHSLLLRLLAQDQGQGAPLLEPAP
PAFAH2 inh: PAFAH2 enzyme inhibitors, primary screen, biochemical, fluorescence polarization, human; Platelet-activating factor acetylhydrolase 2, cytoplasmic (Homo sapiens), Q99487; inhibition, % at 3.39 µM; 0.99% of 340,000 active; recombinant PAFAH2, FP-rhodamine activity probe;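 active = inhibition above the mean over all tested compounds plus 3 SD, cut at about 30% in these data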;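 also: inhibitors block probe labeling of enzyme so polarization drops; 0% = enzyme with DMSO and 100% = wells lacking PAFAH2 protein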
DSG3 Ab inh: inhibitors of pemphigus antibody binding to DSG3, primary screen, biochemical, bead-based, flow cytometry, scFv-GFP; Desmoglein-3 (Homo sapiens), P32926; DSG3-coupled beads, scFv-anti-DSG3-GFP binding; active compounds read low; binding (percent of control), % at 10 µM; 0.48% of 310,000 active; AID 588358, 2011;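 active = binding more than 3 SD below its plate's average and above zero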;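 also: hits lower antibody fragment binding to DSG3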
The depositor's hits bear a star; nt = no result given. Shown are actives, neighbours in structure and some others; about 3.8% of the full set was active somewhere.

SMILES	pPAFAH FP inh	M18AAP inhibitor	PAFAH1B2 FP inh	PAFAH1B3 FP inh	PAFAH2 inh	DSG3 Ab inh
O=[N+]([O-])c1ccc(Cl)c(/C=N/n2c(-c3ccncc3)n[nH]c2=S)c1	2	5	-1	4	11	nt
Cc1ccc(NS(=O)(=O)c2cccc(C(=O)NCCCN3CCOCC3)c2)cc1	34*	nt	1	-1	10	99
O=C(/C=C/c1ccc(Cl)cc1)N1CCN(c2ccccn2)CC1	3	-3	4	5	11	99
N#Cc1c(N)[nH]c2ccc(Sc3ccccc3)cc12	nt	nt	35*	14	7	116
S=c1[nH]nc(-c2n[nH]c3c2CCC3)n1/N=C/C=C/c1ccco1	21	23	nt	nt	nt	102
CC(=O)c1ccc(-c2csc(N3CCC(C(N)=O)CC3)n2)cc1	5	nt	nt	nt	nt	nt
Cc1ccc(N2CC(C(=O)Nc3ccc(N4CCOCC4)cc3)CC2=O)cc1C (stereo unspecified)	1	-6	-3	-2	-14	-0.9*
COc1ccc2c(ccn2S(=O)(=O)c2ccccc2)c1	-1	-2	14	6	7	89
Oc1ccc(C2Nc3cccc4cccc(c34)N2)c(O)c1	2	-5	17	36*	-5	99
CCCCCC(=O)NNC(=S)NC(=O)c1ccc([N+](=O)[O-])cc1	2	31*	0	-2	1	94
CCC(C)C1/C=C\CC(NC(=O)OCC2c3ccccc3-c3ccccc32)CC(=O)N1Cc1ccccc1 (stereo unspecified)	0	nt	1	0	-1	98
CC(C(=O)NCc1cccnc1)c1ccc([N+](=O)[O-])cc1 (stereo unspecified)	2	-10	6	9	2	129
O=C(Cc1c(C(=O)O)[nH]c2ccccc12)NCCN1CCN(c2cccc(Cl)c2)CC1	5	-2	25*	9	1	108
CCOc1ccc(NC(=O)CN(C)C(=O)c2cc(-c3ccco3)nc3ccccc23)cc1OCC	nt	nt	2	3	0	101
Cc1ccc(/C=N/NC(=S)N2CCOCC2)cc1	-3	40*	2	11	10	100
Oc1ccc(C(c2nnnn2CCc2ccccc2)N2CCN(c3nc4ccccc4s3)CC2)cc1 (stereo unspecified)	1	-3	3	-5	-7	97
O=C(COc1ccc2ccccc2c1)NCC1CCCO1 (stereo unspecified)	3	-3	2	0	-3	111
Cc1ccc(S(=O)(=O)N2CCC(C(=O)OCC(=O)N3C(C)CCCC3C)CC2)cc1C (stereo unspecified)	nt	nt	nt	nt	nt	96
O=C(O)c1ccccc1Nc1ccc([N+](=O)[O-])cc1	7	-12	4	10	2	87
N#CC1=C(N)Oc2cc(N)ccc2C1c1ccsc1 (stereo unspecified)	15	9	1	7	2	95
Cc1ccc(CSc2nnc(NC(=O)C3COc4ccccc4O3)s2)cc1 (stereo unspecified)	6	6	31*	12	10	nt
O=C(COc1ccccc1[N+](=O)[O-])OCC(=O)c1ccc(Br)s1	26*	nt	2	1	13	103
Nc1c(C(=O)Nc2ccccc2F)sc2nc(-c3ccco3)ccc12	31*	16	-3	3	24	90
CC(=O)N1c2ccc(S(=O)(=O)NCCC(=O)Nc3ccc(OC(F)(F)F)cc3)cc2CC1C (stereo unspecified)	12	0	1	1	0	102
O=C(Nc1nnc(Cc2ccccc2)s1)Nc1ccccc1F	0	-3	0	0	-1	103
SMILES	pPAFAH FP inh	M18AAP inhibitor	PAFAH1B2 FP inh	PAFAH1B3 FP inh	PAFAH2 inh	DSG3 Ab inh
S=c1[nH]nc(-c2ccco2)n1/N=C/c1ccccc1Cl	8	15	0	5	6	96
CN(C)c1ccc2cc(S(=O)(=O)O)cc(O)c2c1	nt	nt	38*	52*	38*	84
COc1ccc(C(C)=O)cc1COC(=O)c1cc(C)nc2ccccc12	5	2	-1	7	8	61*
Cc1ccc(NC(=O)Cn2c(C)cc(C)c(C#N)c2=O)c(Cl)c1	-3	-1	-3	9	0	104
Cc1c([N+](=O)[O-])cc(C(=O)Nc2ccc(NC(=O)c3ccco3)cc2)cc1[N+](=O)[O-]	2	2	2	-3	-3	96*
CN(CC(=O)Nc1ccc(F)cc1)C(=O)c1cc(-c2ccco2)nc2ccccc12	27*	nt	3	-3	6	86
CC(=O)c1ccc2c(c1)C1C=CCC1C(c1ccc(S(=O)(=O)N3CCOCC3)cc1)N2 (stereo unspecified)	12	1	4	4	-3	96
Clc1ccc2c(c1)c1ccccc1n2CN1CCOCC1	11	2	-1	5	9	103
Cc1ccc(SCC(=O)OC(C)C(=O)NCc2ccccc2)cc1C (stereo unspecified)	34*	nt	6	3	3	99
CCC(=O)OC1(C)C(=O)C=C2C=C(c3ccc(C#N)cc3)OC=C2C1=O (stereo unspecified)	33*	nt	7	18	11	94
CCOC(=O)c1cn(Cc2cccc(Cl)c2)c2cc(C)nn2c1=O	-3	-10	-1	-1	-3	111
Cc1ccc(S(=O)(=O)N2[C@@H](c3ccccc3F)C(C(=O)O)=CC[C@H]2c2ccc3c(c2)OCO3)cc1	-2	nt	18	5	4	100
Cc1ccc(S(=O)(=O)/N=C2\C=C(NS(=O)(=O)c3ccccc3)C(=O)c3ccccc32)c(C)c1	nt	nt	1	-10	20	99
CCOc1ccc(N(CC)C(=O)COc2cc(=O)n(C)c3ccccc23)cc1	28*	8	8	2	1	108
COc1ccc(-n2c(SCc3cn4c(C)cccc4n3)nc3ccccc3c2=O)cc1OC	-3	-4	-2	-1	-1	94
O=C(CSc1ccc(Cl)cc1)NC1=NN(c2ccccc2)C(=O)C1	32*	-11	96*	7	18	100
CCCCCCCCNc1ccccc1S(=O)(=O)NCc1ccccc1	2	nt	2	6	1	101
NNC(=O)c1cc(NS(=O)(=O)c2cccs2)cc(NS(=O)(=O)c2cccs2)c1	29*	nt	15	21	17	89
O=C(O)C1C=CC(C(=O)O)c2ccccc21 (stereo unspecified)	nt	nt	nt	nt	nt	104
O=C(O)CC/C(=C\c1ccc(N2CCOCC2)c([N+](=O)[O-])c1)c1nc2ccccc2s1	nt	-1	92*	0	2	101
COc1ccc2c(c1)c(CC(=O)OCC(N)=O)c(C)n2C(=O)c1ccc(Cl)cc1	25*	-2	2	5	-10	101

Bioassay records from PubChem BioAssay.
